Laboratory results from PubChem BioAssay AID1851 (National Center for Advancing Translational Sciences (NCATS), 2009).
Out of some 16,000 compounds screened, about 5,700 (36%) were called active. About 24% were inconclusive and are not listed. The call rests on the fitted dose curve; in most records, active means well fitted curve in the direction sought with a large enough effect; inconclusive means small, poorly fitted or top-dose-only effect, or effect the other way; inactive means no such curve, though single readings can be large or run the other way. This is one part of the list.

Biological target: Cytochrome P450 1A2 (Homo sapiens) (UniProt P05177)
Sequence (P05177 whole entry, looked up): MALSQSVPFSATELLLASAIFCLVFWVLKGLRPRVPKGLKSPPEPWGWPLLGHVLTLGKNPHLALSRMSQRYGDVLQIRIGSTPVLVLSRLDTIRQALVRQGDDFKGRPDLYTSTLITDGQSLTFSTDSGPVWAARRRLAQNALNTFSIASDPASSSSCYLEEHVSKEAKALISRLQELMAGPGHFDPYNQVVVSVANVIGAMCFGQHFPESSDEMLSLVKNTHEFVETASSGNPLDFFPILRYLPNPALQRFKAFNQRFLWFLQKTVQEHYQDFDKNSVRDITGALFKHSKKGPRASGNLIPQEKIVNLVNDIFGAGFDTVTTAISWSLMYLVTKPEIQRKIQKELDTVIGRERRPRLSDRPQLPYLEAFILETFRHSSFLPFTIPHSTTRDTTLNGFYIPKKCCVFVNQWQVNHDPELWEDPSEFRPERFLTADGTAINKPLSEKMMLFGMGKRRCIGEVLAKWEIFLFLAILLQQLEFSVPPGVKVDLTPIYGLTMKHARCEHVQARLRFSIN
Assay: Cytochrome panel assay with activity outcomes
Settings: recombinant CYP, pro-luciferin dealkylation, luminescence, p450-cyp1a2; series mostly up to 57.1 µM
On the % scale 0 is the no-effect control and ±100 the full control effect.

Row | SMILES | AC50 | activity, negative = inhibition
1 | O=C(c1csnn1)N1CCC2(CC1)CN(c1ccccc1)C2 | inactive | –
2 | COc1ccccc1N1CCN(CCCNc2cc(=O)n(C)c(=O)n2C)CC1 | inactive | –
3 | COc1ccc(NC(=O)CSc2nnc(C3CC3)n2-c2ccccc2)cc1 | inactive | –
4 | C=C1C(=O)O[C@@H]2[C@@H]1CC/C(C)=C\CC[C@@]1(C)O[C@H]21 | inactive | –
5 | CN(c1ccccc1)c1nc(-n2ccnc2)nc(-n2ccnc2)n1 | 158 nM (active) | –
6 | CN(C)C(=O)c1ccc(-c2ccc3ncnc(Nc4ccc(F)cc4)c3c2)cc1 | 20000 nM (active) | –
7 | O=C(c1cc(C(F)(F)F)cc(C(F)(F)F)c1)N1CCC2(CCCN(Cc3ccncc3)C2)CC1 | inactive | –
8 | Cc1ccc(C(=O)NNC(=O)c2cc3cc4ccccc4nc3s2)cc1 | inactive | –
9 | Clc1cccc(CSc2nnc(-c3sccc3-n3cccc3)o2)c1 | 2510 nM (active) | –
10 | Cc1ccc(S(=O)(=O)CC#CCOC(=O)c2ccc([N+](=O)[O-])cc2)cc1 | 6310 nM (active) | –
11 | CCNc1ncc2nc(-c3cccc(C#N)c3)c(=O)n(C)c2n1 | 2510 nM (active) | –
12 | COCC(=O)N1CCC2(CCCN(C(=O)Nc3ccccc3)C2)CC1 | inactive | –
13 | CC(C)C(C(=O)O)N1C(=O)/C(=C/C=C/c2ccco2)SC1=S (stereo unspecified) | inactive | –
14 | C=C[C@@]1(C)CC(=O)[C@@]2(O)[C@@]3(C)[C@H](O)CCC(C)(C)[C@@H]3[C@H](O)[C@H](OC(C)=O)[C@]2(C)O1 | inactive | –
15 | Cc1ccc(SCC(=O)NNC(=O)C2CCCCC2)cc1 | inactive | –
16 | Nc1ccccc1SCc1csc(-c2ccc(Cl)cc2)n1 | 631 nM (active) | –
17 | COc1ccccc1-c1nnc(SCc2nc3ccccc3s2)n1C | 14100 nM (active) | –
18 | O=C1NC(=S)N/C1=C/c1cccc([N+](=O)[O-])c1O | inactive | –
19 | COc1ccc(C(=O)N2CCC[C@@]3(CCN(C(=O)Nc4cccc(C#N)c4)C3)C2)cc1 | inactive | –
20 | Cc1noc(C)c1C(=O)N1CCC2(CCN(Cc3nccs3)CC2)CC1 | 12600 nM (active) | –
21 | CCCNC(=O)OC[C@@H]1O[C@H](CCO/N=C2\c3cc(OC)ccc3O[C@H](c3cccc(OC)c3)[C@H]2O)C=C[C@@H]1Oc1ccc(OC)cc1 | – | -14.6% [at 11.4 µM] (inactive)

Row | SMILES | AC50 | activity, negative = inhibition
22 | O=C(O)c1ccccc1-c1ccccc1C(=O)Nc1ccc2c(c1)Cc1ccccc1-2 | – | -7.14% [at 2.29 µM] (inactive)
23 | COc1ccc2c(c1)c(=O)oc1c(C)c(OCC(=O)N3CCc4ccccc4C3)ccc12 | 2000 nM (active) | –
24 | COc1ccc(-c2nnc(-c3cccnc3)o2)cc1 | 12600 nM (active) | –
25 | CN1CCN(NC(=O)c2ccccc2F)CC1 | inactive | –
26 | Cc1ccc([N+](=O)[O-])cc1N=C(c1cccc([N+](=O)[O-])c1)N1CCOCC1 | inactive | –
27 | CCNc1ncc2nc(C)c(=O)n(C)c2n1 | 5010 nM (active) | –
28 | CN(Cc1ccco1)c1ncncc1-c1ccoc1 | 15800 nM (active) | –
29 | CNc1nc(Cl)nc(NC(C)(C)C)n1 | 8910 nM (active) | –
30 | CCN[C@@H]1C[C@H](C)S(=O)(=O)c2sc(S(N)(=O)=O)cc21 | inactive | –
31 | Cc1ccc([C@@]2(C)CC/C(=N/N=C3\CC[C@](C)(c4ccc(C)c(C)c4)c4cc(C)c(C)cc43)c3cc(C)c(C)cc32)cc1C | – | -12.4% [at 11.4 µM] (inactive)
32 | COc1cc(/C=N/NC(=O)c2cccs2)ccc1OCc1ccccc1 | 794 nM (active) | –
33 | O=C(c1cccc(F)c1)N1CCC2(CCCN(Cc3nccs3)C2)CC1 | inactive | –
34 | Cc1cc(C)n(-c2nc(NC(C)C)nc(NC(C)C)n2)n1 | 10000 nM (active) | –
35 | FC(F)(F)c1cnc(/C=C/Nc2ccccc2Cl)c(Cl)c1 | 1410 nM (active) | –
36 | Cc1cccc(CNc2cc(-c3ccccc3CN(C)C)ncn2)c1 | 25100 nM (active) | –
37 | N#Cc1nc(-c2ccc(F)cc2)oc1N1CCCC1 | 178 nM (active) | –
38 | CC(=O)OC[C@@H]1O[C@@H](O/N=C2/C[C@@H](O)[C@@H](O)[C@@H]3[C@@H]4C(=O)N(Cc5ccccc5)C(=O)[C@H]4CC[C@H]23)[C@H](OC(C)=O)[C@H](OC(C)=O)[C@@H]1OC(C)=O | – | -1.74% [at 11.4 µM] (inactive)
39 | COc1ccccc1-c1ccc2ncnc(NCCNC(C)=O)c2c1 | 5010 nM (active) | –
40 | CNNCc1ccc(C(=O)NC(C)C)cc1 | 1580 nM (active) | –
41 | COc1ccccc1-c1cncnc1NCc1cccs1 | 3160 nM (active) | –
42 | COc1cc(C(=O)OCC(=O)Nc2cc(C)on2)cc(OC)c1OC | inactive | –

Row | SMILES | AC50 | activity, negative = inhibition
43 | Cc1cc(C)c(S(=O)(=O)N2CCN(c3ccc([N+](=O)[O-])c(NCc4ccco4)c3)CC2)c(C)c1 | inactive | –
44 | C=C(CC1([C@@H](NP(=O)(c2ccccc2)c2ccccc2)[C@H]2C[C@@H]2CCCC)CC1)c1ccccc1 | inactive | –
45 | Cn1c(/C(C#N)=C(\O)c2ccc(S(=O)(=O)N3CCCCC3)cc2)nc2ccccc21 | inactive | –
46 | CCN1CCN(c2nc(C)c3c(n2)CCCC3=O)CC1 | 2240 nM (active) | –
47 | CO[C@H]1[C@@H](OC(N)=O)[C@H](O)[C@@H](Oc2ccc3c(O)c(NC(=O)c4ccc(O)c(CC=C(C)C)c4)c(=O)oc3c2C)OC1(C)C | inactive | –
48 | N#Cc1cccc(-c2nc(Nc3ccncc3)c3ccccc3n2)c1 | 631 nM (active) | –
49 | O=S(=O)(Nc1ccc2oc(-c3ccccc3)nc2c1)c1ccccc1 | 5010 nM (active) | –
50 | Cc1ccc(S(=O)(=O)CC(O)CN2CCCC2=O)cc1 (stereo unspecified) | inactive | –
51 | CN(C)c1ncc2nc(CCc3ccccc3)c(=O)n(C3CC3)c2n1 | 3160 nM (active) | –
52 | CCOC(=O)CSc1n[nH]c(NC(=O)c2cccc(C)c2)n1 | 15800 nM (active) | –
53 | CN(C)c1ccc(-c2cncnc2N(C)Cc2ccco2)cc1 | 631 nM (active) | –
54 | CSc1nc(C2CC2)cc(-c2cccs2)c1C#N | 316 nM (active) | –
55 | CC(=O)N(C[C@@H](C)C(=O)O)c1c(I)cc(I)c(N)c1I | inactive | –
56 | CN1CCCC[C@@H]1CCN1c2ccccc2Sc2ccc(S(C)=O)cc21 (stereo partly specified) | inactive | –
57 | O=C(Oc1ccccc1)N1CCC2(CCCN(c3ncccn3)C2)CC1 | 10000 nM (active) | –
58 | Cc1ccc(S(=O)(=O)O[C@@H]2[C@H]([C@@H]3COC(C)(C)O3)O[C@H]3OC(C)(C)O[C@@H]32)cc1 | – | -15.9% [at 11.4 µM] (inactive)
59 | CCCCCC(=O)Nc1cccc(-c2nc3ncccc3o2)c1 | 2000 nM (active) | –
60 | CC(C)C[C@H](NC(=O)[C@@H](O)[C@@H](N)Cc1ccccc1)C(=O)O | inactive | –
61 | Clc1ccc(C(c2ccc(Cl)cc2)n2cc[n+](C[C@@H](OCc3ccc(Cl)cc3Cl)c3ccc(Cl)cc3Cl)c2)cc1 | 31600 nM (active) | –
